Experimental data from article PMC5540273 (PLoS ONE, 2017).

How the values were obtained:
Conditions in all cases: concentration: 1 μM, replicates: in singlicate; n = 1
PRKCQ = system: PRKCQ
PRKD1 = system: PRKD1
PRKD2 = system: PRKD2
PRKD3 = system: PRKD3
PRKG1 = system: PRKG1
PRKG2 = system: PRKG2
PRKR = system: T1, PRKR
T1 construct: gene EIF2AK2

PRKX = system: PRKX
PRP4 = system: PRP4
PYK2 = system: T2, PYK2
T2 construct: gene PTK2B

QSK = system: QSK
RAF1 = system: RAF1
RET = system: RET
RIOK1 = system: RIOK1
RIOK2 = system: RIOK2
RIOK3 = system: RIOK3
RIPK1 = system: RIPK1
RIPK2 = system: RIPK2
RIPK4 = system: RIPK4
RIPK5 = system: RIPK5
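Further: KINOMEscan kinase panel screen.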

Compound | %Inh (PRKCQ) | %Inh (PRKD1) | %Inh (PRKD2) | %Inh (PRKD3) | %Inh (PRKG1) | %Inh (PRKG2) | %Inh (PRKR) | %Inh (PRKX) | %Inh (PRP4) | %Inh (PYK2) | %Inh (QSK) | %Inh (RAF1) | %Inh (RET) | %Inh (RIOK1) | %Inh (RIOK2) | %Inh (RIOK3) | %Inh (RIPK1) | %Inh (RIPK2) | %Inh (RIPK4) | %Inh (RIPK5)
Fc1cc(Cl)ccc1Nc1ccnc2cc(-c3ccc(CN4CCCCC4)o3)ccc12 [GW560116] | 0% | 0% | 0% | 0% | 0% | 0% | 0% | 0% | 21% | 0% | 29% | 8% | 22% | 12% | 0% | 0% | 8% | 61% | 0% | 0%
NC(=O)c1nnc2ccccc2c1N | 3% | 0% | 53% | 0% | 0% | 14% | 0% | 1% | 0% | 12% | 22% | 19% | 8% | 64% | 44% | 57% | 0% | 0% | 45% | 0%
COc1cccc(-c2cc(-c3c[nH]nc3-c3ccccn3)ccn2)c1 [GW680338] | 2% | 62% | 47% | 34% | 6% | 0% | 0% | 0% | 26% | 0% | 17% | 25% | 21% | 1% | 3% | 91.4% | 19% | 27% | 0% | 5%
COc1ccc(Nc2nccc(-c3cccc(NC(=O)c4cc5cc(F)ccc5[nH]4)c3)n2)cc1 [GSK1229782] | 12% | 10% | 11% | 24% | 10% | 0% | 10% | 46% | 66% | 21% | 3% | 13% | 14% | 72% | 3% | 50% | 22% | 17% | 0% | 25%
COc1ccc(C2=C(Nc3cccc(C(=O)O)c3)C(=O)NC2=O)cc1 [SB-390765] | 12% | 0% | 0% | 0% | 0% | 0% | 11% | 0% | 0% | 17% | 27% | 11% | 3% | 13% | 18% | 0% | 0% | 0% | 18% | 31%
Cc1ccc(-c2cc(-c3c[nH]nc3-c3ccccn3)ccn2)cc1 [GW684088] | 1% | 68% | 62% | 69% | 0% | 16% | 24% | 21% | 27% | 16% | 0% | 21% | 6% | 18% | 0% | 3% | 28% | 27% | 0% | 3%
Cc1cccc(-c2cc(Nc3ccncc3)c3ccccc3n2)n1 [GSK223675] | 0% | 91.1% | 96% | 100% | 0% | 0% | 0% | 16% | 19% | 14% | 0% | 6% | 0% | 19% | 0% | 29% | 0% | 6% | 21% | 6%
CN1C(=O)C(Nc2ccc(Cl)c(C(=O)O)c2)=C(c2ccc(Cl)cc2)C1=O [SB-404290] | 77% | 0% | 6% | 0% | 13% | 0% | 0% | 0% | 0% | 5% | 40% | 0% | 0% | 0% | 0% | 18% | 0% | 0% | 18% | 17%
O=C(Nc1n[nH]c2nc(-c3nccs3)c(Br)cc12)C1CC1 [SB-742251] | 32% | 0% | 0% | 0% | 0% | 0% | 0% | 0% | 51% | 0% | 19% | 8% | 12% | 30% | 0% | 29% | 15% | 10% | 17% | 0%
Cc1ccc(C(=O)Nc2ccc(Nc3ccnc4cc(-c5ccccn5)ccc34)cc2O)cc1.Cl [GW440146] | 6% | 17% | 0% | 18% | 0% | 0% | 0% | 9% | 12% | 1% | 0% | 8% | 26% | 14% | 3% | 81% | 0% | 52% | 3% | 0%
